Assay outcomes as filed in PubChem.
This is one part of a sample in which hits are shown more often than they occur.
RE007 growth inh: less growth of the S. pombe RE007 Vpr strain | S. pombe RE007 Vpr strain, BacTiter-Glo ATP luminescence, 24 h | Potency, µM (titrated, usually from 92.2 µM), without a hit: top-dose activity change, negative = less growth, actives largely listed as inhibitors | 360,000 tested, 0.21% active | AID 651644; active = well fitted falling curve with a large enough effect; inconclusive = small, poorly fitted or top-dose-only effect; inactive = no such curve, though single readings can be large or run the other way; note: potency is the fitted concentration of half-maximal effect; % is set by controls: 0 for no effect and ±100 for the full control effect; nearly all actives have a fitted effect of over 50% in size
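Fission yeast strain RE007, carrying one chromosomally integrated HIV-1 vpr copy, was seeded at OD 0.01 in PMG+AL medium with 23 nL pinned compound. After 24 h at 30 °C and 99% humidity, viability was read by BacTiter-Glo luminescence.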
FBPA Giardia inh: inhibitors of Giardia lamblia fructose-1,6-bisphosphate aldolase | AID 2451 | purified Giardia FBPA | 290,000 tested, 0.71% active | Potency, µM (top dose mostly 59.6 µM), for inactives: at the top dose activity, negative = inhibition, usual class: inhibitors; note: potency is the fitted concentration of half-maximal effect; % is set by controls: 0 for no effect and ±100 for the full control effect; nearly all actives have a fitted effect of over 55% in size
Target sequence (A8B2U2 whole entry, looked up): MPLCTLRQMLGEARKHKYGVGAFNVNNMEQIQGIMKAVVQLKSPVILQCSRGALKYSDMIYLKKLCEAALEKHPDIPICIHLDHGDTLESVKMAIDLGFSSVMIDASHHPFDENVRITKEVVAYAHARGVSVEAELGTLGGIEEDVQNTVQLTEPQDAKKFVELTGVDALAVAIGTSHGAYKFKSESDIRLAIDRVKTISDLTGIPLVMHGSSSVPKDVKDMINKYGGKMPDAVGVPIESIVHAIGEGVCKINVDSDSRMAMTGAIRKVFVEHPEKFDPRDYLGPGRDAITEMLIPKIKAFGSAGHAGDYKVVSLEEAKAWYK
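Giardia FBPA (40 nM reagent) was preincubated 10 min at RT with compound (up to 57.5 uM final), then substrate plus GAPDH/TPI/NAD/arsenate coupling system with diaphorase/resazurin was added; resorufin fluorescence (525/598 nm) was read after 20 min.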
Cycloheximide cs: affects cycloheximide protein synthesis inhibition readout, counter-screen | cell reporter, cycloheximide protein synthesis inhibition counterscreen | max response, % | 300,000 tested, 12% active; in the data active = max response mostly above about 13%, no sharp cut-off; inactive = mostly below about 14%; note: read at 38.3 µM for the half of the compounds with a filed dose; 0% is about no effect
LmPK inh: LmPK (Leishmania mexicana) enzyme inhibition. 290,000 tested, 0.37% active. purified LmPK, Kinase-Glo ATP luminescence, 1 h. Potency, µM (top dose mostly 57.5 µM), without a hit: top-dose activity change, negative = inhibition, most hits filed as inhibitors; note: potency is the fitted concentration of half-maximal effect; % is set by controls: 0 for no effect and ±100 for the full control effect
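qHTS format; LmPK 0.1 nM; substrates PEP 0.5 mM and ADP 0.1 mM. One-hour room-temperature incubation, then coupled luciferase luminescence; 0.5 nM enzyme wells mark activation.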
Shiga toxin inh: blocks Shiga toxin action in Vero cells; 290,000 tested, 9.2% active; inhibition, % at 38.7 µM; Vero cells, Shiga toxin protein synthesis inhibition reporter; in the data active = inhibition mostly above about 28%, no sharp cut-off; inactive = mostly below about 43%; note: 0% is about no effect
TbPYK inhibitor: inhibitors of Trypanosoma brucei pyruvate kinase | Q57TT1 | TbPYK enzyme, Kinase-Glo Plus ATP luminescence, 45 min | Potency, µM (top dose mostly 76.8 µM), inactives show top-dose activity, negative = inhibition, most hits filed as inhibitors | 410,000 tested, 0.12% active | AID 624173; note: potency is the fitted concentration of half-maximal effect; % is set by controls: 0 for no effect and ±100 for the full control effect; nearly all actives have a fitted effect of over 50% in size
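Activity of T. brucei pyruvate kinase was followed by Kinase-Glo Plus luminescence after the enzyme reacted 45 min at room temperature with 130 uM ADP (final) and substrate. Test compounds were added before ADP at multiple concentrations.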
* = called active by the depositor; [ ] = remark or other dose. Unless noted, calls come from the whole dose curve; as a rule, active = well fitted curve in the direction sought with a large enough effect; inconclusive = small, poorly fitted or top-dose-only effect, or another doubt; inactive = no such curve, though single readings can be large; an effect the other way counts as inactive or inconclusive.

`COC(=O)[C@@H]1OC(c2ccccc2)O[C@H]1C(=O)OC` gave FBPA Giardia inh 7%, Cycloheximide cs -6 and Shiga toxin inh -3.
`CC(=O)C(=Cc1ccc(C(=O)O)cc1)C(C)=O` gave RE007 growth inh 1%, FBPA Giardia inh 2%, Cycloheximide cs -1, LmPK inh -4%, Shiga toxin inh -3 and TbPYK inhibitor -1%.
O=C(NNC(=O)c1cccs1)c1ccncc1 was read as RE007 growth inh -3%, FBPA Giardia inh 6%, Cycloheximide cs 16, LmPK inh -2%, Shiga toxin inh -12 and TbPYK inhibitor -4%.
`O=C(Nc1nnc(SCc2ccc(F)cc2)s1)c1ccc2ncsc2c1` gave RE007 growth inh 7%, FBPA Giardia inh inconclusive, Cycloheximide cs 65*, LmPK inh 4%, Shiga toxin inh active and TbPYK inhibitor -13%.
`COc1ccc(-n2c(=O)c(-c3cccs3)nc3cnc(Oc4ccccc4)nc32)cc1` gave FBPA Giardia inh 6% and TbPYK inhibitor 0%.
COc1ccc(CCNC(=O)c2ccccc2)cc1 was read as RE007 growth inh 12%, FBPA Giardia inh -1%, Cycloheximide cs 28*, LmPK inh -5%, Shiga toxin inh 117* and TbPYK inhibitor -18%.
For CCCCOc1cccc(/C=N/NC(=O)c2csc(C)c2C)c1 the results were RE007 growth inh 20%, FBPA Giardia inh -7%, Cycloheximide cs 1, LmPK inh 2%, Shiga toxin inh 10 and TbPYK inhibitor -9%.
O=C(Nc1ccc(-c2noc(COc3ccccc3Cl)n2)cc1)c1ccco1 was read as RE007 growth inh -7%, FBPA Giardia inh 1%, Cycloheximide cs 41*, LmPK inh -20%, Shiga toxin inh active and TbPYK inhibitor -9%.
For COc1ccc(-c2noc(CCC(=O)Nc3ccc4c(c3)OCCO4)n2)cc1 the results were RE007 growth inh -7%, FBPA Giardia inh -2%, Cycloheximide cs 23*, LmPK inh 2%, Shiga toxin inh 43* and TbPYK inhibitor 2%.
For CN(CC(=O)Nc1ccc(Cl)c(Cl)c1)C(=O)c1cccc2cccnc12 the results were RE007 growth inh 6% and TbPYK inhibitor 6%.
For COc1cccc(-c2noc(CCC(=O)Nc3cccnc3)n2)c1 the results were RE007 growth inh -2%, FBPA Giardia inh 4%, Cycloheximide cs 25*, LmPK inh 4%, Shiga toxin inh 77 and TbPYK inhibitor 2%.
Screening COc1ccc2cc(CCNC(=O)C(C)C)c(=O)[nH]c2c1 returned RE007 growth inh 3%, FBPA Giardia inh -3%, Cycloheximide cs 1, LmPK inh 0%, Shiga toxin inh 12 and TbPYK inhibitor -1%.
`COc1ccc(C(=O)Nc2ccc(OCc3cc(=O)n4ccccc4n3)cc2)cc1` gave TbPYK inhibitor 2%.
For Cc1cc(/C=C2/C(=N)N3C(c4ccccc4)=CSC3=NC2=O)c(C)n1-c1ccccc1 the results were RE007 growth inh -10%, FBPA Giardia inh -5%, Cycloheximide cs 20*, LmPK inh 3%, Shiga toxin inh -6 and TbPYK inhibitor -5%.
Screening CC(=NNc1ccc([N+](=O)[O-])cn1)c1ccc(N)cc1 returned RE007 growth inh -26% and TbPYK inhibitor -3%.
`CCCC(=O)O[C@]1(C(=O)CO)CCC2[C@@H]3CCC4=CC(=O)CC[C@]4(C)C3C(O)C[C@]21C` (some centres undefined) gave FBPA Giardia inh 3% and TbPYK inhibitor -8%.
For Cc1ccc(-c2nc3ccccc3[nH]2)s1 the results were RE007 growth inh 20µM*, FBPA Giardia inh inconclusive, Cycloheximide cs 52*, LmPK inh 16µM*, Shiga toxin inh 64* and TbPYK inhibitor inconclusive.
CCN1CCN(Cc2ccc(NC(=O)Nc3ccc(OC)cc3)cc2)CC1 was read as RE007 growth inh -16%, FBPA Giardia inh 5%, Cycloheximide cs 21*, LmPK inh -8%, Shiga toxin inh 42* and TbPYK inhibitor -8%.
CCCCSc1nnc(-c2ccc(OC)cc2)n1C was read as RE007 growth inh -14%, FBPA Giardia inh -2%, Cycloheximide cs 65*, LmPK inh 3%, Shiga toxin inh 60* and TbPYK inhibitor 0%.
Cc1cc(C(=O)COc2ccc(F)cc2Br)c(C)n1C1CC1 was read as RE007 growth inh -15% and TbPYK inhibitor 2%.
`N#CC(C(=S)Nc1ccccc1)c1nc2ccccc2[nH]1` (centres undefined) gave RE007 growth inh -10%, FBPA Giardia inh -2%, Cycloheximide cs 19*, LmPK inh -1%, Shiga toxin inh 25 and TbPYK inhibitor -10%.
Screening CCc1ccc(NS(=O)(=O)c2cccs2)cc1 returned RE007 growth inh -16%, FBPA Giardia inh -3%, Cycloheximide cs 10, LmPK inh 4%, Shiga toxin inh 14 and TbPYK inhibitor -16%.
For CN(C)c1nc(Cl)nc2c1nc(Cl)n2C1CCCCO1 (centres undefined) the results were RE007 growth inh -19% and TbPYK inhibitor -1%.
For CCOC(=O)c1nc(S(C)(=O)=O)ncc1Cl the results were RE007 growth inh -1%, FBPA Giardia inh 1%, Cycloheximide cs 26*, LmPK inh 4%, Shiga toxin inh 25 and TbPYK inhibitor -6%.
COc1cc(C(=O)NCCC(=O)N2CCCCC2)cc(OC)c1OC was read as RE007 growth inh -2%, FBPA Giardia inh 2%, Cycloheximide cs 1, LmPK inh 2%, Shiga toxin inh 12 and TbPYK inhibitor 2%.
`CC1(C)CC(=O)C2=C(C1)OC(N)=C(C#N)C2C#Cc1ccccc1` (centres undefined) gave RE007 growth inh 5.6µM*, FBPA Giardia inh -29%, Cycloheximide cs 6, LmPK inh 3%, Shiga toxin inh 22 and TbPYK inhibitor -21%.
O=C(NCC1CCCO1)c1ccc2c3n(nc2c1)-c1ccccc1CO3 (centres undefined) was read as RE007 growth inh -2%, FBPA Giardia inh -1%, Cycloheximide cs 52*, LmPK inh -29%, Shiga toxin inh 54* and TbPYK inhibitor 2%.
For CCOc1ccc(OCC)c(NC(=O)Cn2nc(CC)n3c(cc4sccc43)c2=O)c1 the results were TbPYK inhibitor -9%.
Screening O=C(COC(=O)c1ccc([N+](=O)[O-])cc1)NCCC1=CCCCC1 returned RE007 growth inh -20% and TbPYK inhibitor -1%.
For COc1ccc(F)cc1S(=O)(=O)NCC(=O)NCc1cc(=O)n(C)c(=O)n1C the results were RE007 growth inh 7%, FBPA Giardia inh -4%, Cycloheximide cs 6, LmPK inh 1%, Shiga toxin inh -3 and TbPYK inhibitor 16%.
Screening c1ccc(-c2noc(C3CCC3)n2)nc1 returned RE007 growth inh -14%, FBPA Giardia inh 0%, Cycloheximide cs 28*, LmPK inh -1%, Shiga toxin inh 50* and TbPYK inhibitor -26%.
